Laboratory results as given in PubChem BioAssay.
Calls of active or inactive are those of the source. Unless noted, how the calls were made is not given here.

What was measured:
[1] = compound effects on lung adenocarcinoma cell viability – A549, calcein-AM fluorescence, 48 h, basal, profiling panel (AID 1162); conditions: higher = more signal; further: test concentration not given here
[2] = compound effects on differentiated 3T3-L1 adipocyte viability – cell-based, 3T3-L1 adipocytes, calcein-AM fluorescence, 48 h, basal, profiling panel (AID 1163); conditions: 3T3-L1 adipocytes viability, higher = more signal; further: test concentration not given here
[3] = compound effects on hepatocellular carcinoma cell viability – HepG2, calcein-AM fluorescence, 48 h, basal, profiling panel (AID 1164); conditions: higher = more signal; further: test concentration not given here
[4] = compound effects on multiple myeloma cell viability – MM1S, calcein-AM fluorescence, 48 h, basal, profiling panel (AID 1165); conditions: higher = more signal; further: test concentration not given here
[5] = calcein-AM signal in unstimulated myeloma cells – cell-based, calcein-AM fluorescence, 48 h, PK04 Diversity Set, profiling panel (AID 1166); conditions: RPMI8226 myeloma viability, higher = more signal;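 further: cells grown under basal conditions without added stimulus; test concentration not given here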
[6] = JC-1 mitochondrial signal, unstimulated HepG2 cells – cell-based, JC-1 fluorescence, 24 h, 100 nL compound, profiling panel (AID 1167); conditions: HepG2 mitochondrial potential, higher = more signal; further: test concentration not given here
[7] = JC-1 mitochondrial signal, unstimulated adipocytes – cell-based, JC-1 fluorescence, 3T3-L1 adipocytes, 24 h, 100 nL compound, profiling panel (AID 1168); conditions: JC-1 mitochondrial fluorescence, higher = more signal, called active from +8 up or from −8 down; further: test concentration not given here
[8] = JC-1 mitochondrial signal, unstimulated myeloma cells – cell-based, JC-1 fluorescence, RPMI8226, 24 h, 100 nL compound, profiling panel (AID 1169); conditions: JC-1 mitochondrial potential fluorescence, higher = more signal; further: test concentration not given here
[9] = JC-1 mitochondrial signal, unstimulated MM1S myeloma – cell-based, JC-1 fluorescence, 24 h, 100 nL compound, profiling panel (AID 1170); conditions: MM1S mitochondrial potential, higher = more signal; further: test concentration not given here
[10] = resazurin metabolic signal in A549 cells – cell-based, resazurin fluorescence, 24 h, PK04 Diversity Set, profiling panel (AID 1171); conditions: A549 viability, higher = more signal, called active from +8 up or from −8 down; further: test concentration not given here
[11] = resazurin metabolic signal in HepG2 cells – cell-based, resazurin fluorescence, 24 h, PK04 Diversity Set, profiling panel (AID 1172); conditions: HepG2 viability, higher = more signal; further: test concentration not given here
[12] = budding yeast growth changes without added modifier – OD600, strain BY4716, 24 h, basal condition, primary screen (AID 1173); conditions: S. cerevisiae BY4716 growth, OD600, 24 h; higher = more signal, called active from +8 up or from −8 down
[13] = viability profiling in MM1S myeloma cells – cell-based, resazurin fluorescence, basal, 24 h, PK04 Diversity Set, profiling panel (AID 1174); conditions: higher = more signal, called active from +8 up or from −8 down; further: test concentration not given here
[14] = target: Dihydroorotate dehydrogenase (quinone), mitochondrial (Plasmodium falciparum (isolate 3D7)) (UniProt Q08210); test: inhibition of P. falciparum DHODH – biochemical, C-terminal His tag, absorbance 600 nm, primary screen (AID 1175); conditions: PfDHODH enzyme, DCIP absorbance 600 nm; higher = more signal, called active from +8 up or from −8 down;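 further: recombinant parasite enzyme with a five histidine tag at its C terminus; test concentration not given here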
Dihydroorotate dehydrogenase (quinone), mitochondrial (Plasmodium falciparum (isolate 3D7)), sequence (Q08210 whole entry, looked up): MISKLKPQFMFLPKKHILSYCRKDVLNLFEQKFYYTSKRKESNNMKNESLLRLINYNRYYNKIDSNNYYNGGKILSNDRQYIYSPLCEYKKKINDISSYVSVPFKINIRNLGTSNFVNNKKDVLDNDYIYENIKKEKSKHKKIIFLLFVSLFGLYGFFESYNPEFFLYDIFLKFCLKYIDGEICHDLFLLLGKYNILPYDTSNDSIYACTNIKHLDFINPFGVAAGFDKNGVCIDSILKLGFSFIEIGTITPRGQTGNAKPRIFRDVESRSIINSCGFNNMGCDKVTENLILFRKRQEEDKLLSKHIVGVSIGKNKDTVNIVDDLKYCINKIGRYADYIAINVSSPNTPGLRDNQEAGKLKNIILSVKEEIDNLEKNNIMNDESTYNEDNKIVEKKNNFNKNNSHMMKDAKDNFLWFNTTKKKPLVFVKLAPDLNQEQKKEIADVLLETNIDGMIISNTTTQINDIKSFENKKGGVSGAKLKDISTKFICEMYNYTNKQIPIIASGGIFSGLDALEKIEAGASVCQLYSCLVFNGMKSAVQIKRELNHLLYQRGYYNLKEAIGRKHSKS

[15] = inhibition of PAO1 biofilm formation – strain PAO1, LB-PBS medium, absorbance 600 nm, primary screen (AID 1176); further: test concentration not given here; conditions: P. aeruginosa PAO1 growth/biofilm, A600, 12 h; higher = more signal
[16] = growth modulation of vineyard yeast isolate – strain RM11-1a, OD600, basal, 24 h, primary screen (AID 1177);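 further: cultures grown under basal conditions with no added stressor; test concentration not given here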; conditions: S. cerevisiae RM11-1a growth, OD600, 24 h; higher = more signal, called active from +8 up or from −8 down
[17] = growth of efflux-deficient E. coli DRC39 – strain DRC39, OD650, 24 h, E. coli filamentation inducers, primary screen (AID 1178);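 further: growth measured as culture turbidity by optical density at 650 nm; test concentration not given here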; conditions: E. coli DRC39 acrAB, higher = more signal, called active from +8 up or from −8 down
[18] = growth of efflux-deficient E. coli DRC39 – strain DRC39, OD650, 48 h, E. coli filamentation inducers, primary screen (AID 1179);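 further: screen aims at cell division blockers that make cells filament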; conditions: E. coli DRC39 delta-acrAB growth, higher = more signal, called active from +8 up or from −8 down
[19] = viability profiling in RPMI8226 myeloma cells – cell-based, resazurin fluorescence, basal, 24 h, PK04 Diversity Set, profiling panel (AID 1180); conditions: higher = more signal;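 further: RPMI8826 multiple myeloma cell line at 5000 cells per well; test concentration not given here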
[20] = target: E3 ubiquitin-protein ligase XIAP (Homo sapiens) (UniProt P98170); test: small molecules binding XIAP protein – biophysical, small-molecule microarray, fluorescence 635 nm, primary screen (AID 1181); conditions: higher = more signal;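 further: score merges 667 nm emission and signal to noise over triplicate slides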
E3 ubiquitin-protein ligase XIAP (Homo sapiens), sequence (P98170 whole entry, looked up): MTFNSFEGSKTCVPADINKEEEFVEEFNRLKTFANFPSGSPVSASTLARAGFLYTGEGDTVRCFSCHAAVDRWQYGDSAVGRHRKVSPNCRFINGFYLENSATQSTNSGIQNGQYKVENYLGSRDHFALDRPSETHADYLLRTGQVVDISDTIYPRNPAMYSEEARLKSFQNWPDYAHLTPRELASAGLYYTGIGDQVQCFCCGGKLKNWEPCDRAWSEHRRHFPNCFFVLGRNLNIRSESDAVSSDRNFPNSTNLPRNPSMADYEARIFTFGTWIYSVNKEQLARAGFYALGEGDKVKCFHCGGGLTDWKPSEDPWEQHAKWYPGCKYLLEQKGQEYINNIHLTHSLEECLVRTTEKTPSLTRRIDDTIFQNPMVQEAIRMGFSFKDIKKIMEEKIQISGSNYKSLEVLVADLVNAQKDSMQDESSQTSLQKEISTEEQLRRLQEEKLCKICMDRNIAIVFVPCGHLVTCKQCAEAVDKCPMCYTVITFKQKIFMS

SMILES | z-score [1] | z-score [2] | z-score [3] | z-score [4] | z-score [5] | z-score [6] | z-score [7] | z-score [8] | z-score [9] | z-score [10] | z-score [11] | z-score [12] | z-score [13] | composite z-score [14] | z-score [15] | z-score [16] | z-score [17] | z-score [18] | z-score [19] | composite z-score [20]
CN1C(=O)C2C=CC(C(O)C(c3ccccc3)c3ccccc3)N(Nc3ccccc3)C2C1=O (stereo not given) | 0.322 | -0.648 | -0.0678 | -1.34 | -1.07 | -1.66 | -0.981 (inactive) | 0.212 | -0.179 | 0.46 (inactive) | -0.562 | -2.21 (inactive) | -0.978 (inactive) | 0.0016 (inactive) | 1.16 (inactive) | -0.238 (inactive) | -1.31 (inactive) | -1.38 (inactive) | -1.2 | 0.21
COCCn1c(C(=O)N(C)C)cc2c1C[C@H]1CN(C(=O)c3ccccc3)[C@@](Cc3ccc(F)cc3)(C(=O)OC)[C@@H]21 | 0.428 | -0.687 | 0.684 | -0.259 | -0.362 | 0.938 | -0.499 (inactive) | 0.172 | -0.929 | -0.774 (inactive) | -0.473 | 0.717 (inactive) | -0.665 (inactive) | -0.0005 (inactive) | 0.535 (inactive) | 1.02 (inactive) | 0.0751 (inactive) | 0.223 (inactive) | -0.38 | 0.0447
C=CCC(OC(C)=O)[C@@H]1[C@@H](N(Cc2ccc(-c3cccc(C(F)(F)F)c3)o2)C(=O)c2ccc(C)cc2)c2cc(OCCCO)ccc2N1C(=O)c1ccc2ccccc2n1 (stereo not given in full) | 1.03 | 0.27 | 1.91 | -0.0472 | -0.526 | 2.67 | -0.351 (inactive) | 0.962 | -0.165 | 0.16 (inactive) | 0.347 | -0.304 (inactive) | 0.0003 (inactive) | -1.35 (inactive) | -0.325 (inactive) | -0.0057 (inactive) | -0.379 (inactive) | 0.317 (inactive) | -0.37 | 0.265
CC1CC/C=C\[C@H]2OC34C=CCN(CCN5CCOCC5)C(=O)[C@H]3N(CCCCCO)C(=O)[C@@H]4C2C(=O)O1 (stereo not given in full) | -0.365 | 0.374 | 0.68 | 1.09 | 0.0186 | -0.461 | -0.189 (inactive) | -0.0345 | -0.107 | -0.19 (inactive) | -0.693 | -0.501 (inactive) | 0.183 (inactive) | 1.07 (inactive) | -0.456 (inactive) | 0.0357 (inactive) | 0.408 (inactive) | 0.45 (inactive) | -0.977 | 0.33
COCCCNC(=O)[C@@]1(Cc2ccccc2I)c2ccccc2C(=O)N(Cc2ccccc2)[C@H]1c1ccc(CO)cc1 | 0.954 | 0.387 | 0.828 | -0.657 | -1.25 | 1.71 | -0.432 (inactive) | -0.136 | 0.651 | 1.67 (inactive) | 0.348 | 0.346 (inactive) | 1.01 (inactive) | 1.17 (inactive) | -0.205 (inactive) | 2.28 (inactive) | 0.322 (inactive) | -0.15 (inactive) | 1.5 | -0.193
O=S(=O)(NCCCO)c1ccc(Br)cc1 | 0.819 | -0.307 | 0.492 | 0.704 | 1.24 | 0.76 | 0.371 (inactive) | 0.514 | -0.722 | -0.285 (inactive) | 0.304 | -0.476 (inactive) | 0.261 (inactive) | -1.62 (inactive) | -0.236 (inactive) | -0.482 (inactive) | 1.68 (inactive) | 2.3 (inactive) | 0.461 | 0.0441
[N-]=[N+]=NCc1ccccc1[C@@H]1OC(c2ccc(OCCCO)cc2)=N[C@]1(Cc1ccccc1N=[N+]=[N-])C(N)=O | -0.533 | 0.306 | 0.0804 | -1.01 | -2.22 | -1.5 | -1.92 (inactive) | -0.918 | -0.0745 | -0.139 (inactive) | -0.0426 | -2.11 (inactive) | -0.727 (inactive) | 0.0263 (inactive) | 0.603 (inactive) | 0.604 (inactive) | 0.333 (inactive) | -0.37 (inactive) | -1.2 | 0.0656
COC(=O)[C@@]1(Cc2ccc(F)cc2)[C@H]2c3cc(C(=O)N(C)C)n(CCc4c[nH]c5ccc(OC)cc45)c3C[C@H]2CN1C(=O)c1ccccc1 | -0.906 | 0.813 | -0.885 | -0.64 | -1.79 | 0.922 | -0.939 (inactive) | -0.262 | -1.82 | -0.752 (inactive) | -0.643 | 0.971 (inactive) | -2 (inactive) | -2.26 (inactive) | 4.65 (inactive) | 0.679 (inactive) | -0.562 (inactive) | -0.681 (inactive) | -1.59 | 0.326
C=C(C(=O)CC[C@@H](OC(=O)c1cccnc1)c1ccc(OCCO)cc1)C(C)C | -1.9 | -1.63 | -3.17 | -3.39 | -1.9 | -0.959 | -0.0274 (inactive) | -0.304 | -1.41 | -1.34 (inactive) | -0.706 | -18.4 (active) | -0.446 (inactive) | -3.83 (inactive) | 0.907 (inactive) | -22.2 (active) | -0.706 (inactive) | -0.694 (inactive) | -1.56 | -0.184
